High-throughput results as filed in PubChem.
The full list was thinned out, with hits kept by preference.
mHTT-CaM PPI inh = mHTT-calmodulin interaction abrogation; P42858; AlphaScreen His-mHTT/GST-CaM binding, luminescence; inhibition, % at 15 µM; 190,000 tested, 3.6% active;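 note: 0% = both proteins with DMSO and 100% = one protein alone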
Pf apPOL inh = Pf-apPOL DNA polymerase inhibition | AID 1794808 | 210,000 tested, 0.25% active | Recombinant Pf-apPOL, molecular beacon fluorescence, 1.5 h | inhibition, % at 10 µM
Starred values were filed as active, the others as inactive; . = no result given. Cut-off read from the data, not from the text of the source: active = inhibition above about 50%; inactive = the rest.

SMILES	mHTT-CaM PPI inh	Pf apPOL inh
O=C1c2ccccc2C(=O)c2c1cc(S(=O)(=O)O)c(O)c2O	52*	.
CC1CCN(CC(O)COC2CCCC2)CC1 (stereo unspecified)	-1	-2
CC(=O)C1=C(C)Nc2sc(C(=O)c3cccc([N+](=O)[O-])c3)c(N)c2C1c1cccnc1 (stereo unspecified)	57*	0
O=C(NC1CCN(Cc2ccccc2)CC1)c1nnn2c1COC(c1ccc(F)cc1)C2 (stereo unspecified)	17	8
Cc1ccc(/C=C2/N=C(c3ccccc3Cl)OC2=O)c(C)c1	8	3
COc1ccc(NC(=O)N2CCC3(C2)C(=O)Nc2ccccc23)c(OC)c1 (stereo unspecified)	8	-4
Cc1ccc(S(=O)(=O)N(C)CC(=O)NC2CC2)cc1	0	1
Cc1cccc(CNC(=O)c2nn(C)c3c2CN(C(=O)c2cccs2)CC3)c1	30	-12
COC(CNC1CCCc2c1[nH]c1ccc(C)cc21)OC (stereo unspecified)	18	16
O=C1OCCN1C(=O)[C@H]1[C@H](c2ccc(F)cc2)C(c2cccc(Cl)c2)=NN1c1ccccc1	19	1
Cc1ccc(NC(=O)CSc2ncnc3c2[nH]c2ccccc23)c(Br)c1	-8	-6
Nc1ccc(OCC[n+]2ccc(CCS(=O)(=O)[O-])cc2)cc1	-9	.
O=C(COc1ccccc1F)Nc1nnc(COc2cccc3ccccc23)o1	56*	-140
Cc1ccc(S(=O)(=O)N2CCC(CCNC(=O)Nc3ccccc3)CC2)cc1	53*	-3
O=c1oc2cc([N+](=O)[O-])ccc2n1CN1CCCCC1	3	2
O=C(Nc1nc2c(s1)CCCC2)c1ccc([N+](=O)[O-])o1	18	64*
COc1ccc(C2/C=C\CN(Cc3ccco3)[C@@H](C)C(=O)N2Cc2ccc(F)cc2)cc1 (stereo partly specified)	93*	-6
COc1cccc(C2CC(c3cc(C)ccc3C)=NN2C(=O)CN2CCCCC2)c1 (stereo unspecified)	67*	-7
O=C(c1cc(F)ccc1F)N1CCC(CCOc2ccc(F)cc2)CC1	-30	2
CC1=C(C(=O)Nc2ccc(C)cn2)C(c2ccc(C)cc2)C2=C(CCCC2=O)N1 (stereo unspecified)	9	0
COc1cc(C2CC(=O)Oc3c(C(CCN4CCOCC4)c4ccc(N(C)C)cc4)c(OC)cc(OC)c32)cc(OC)c1OC (stereo unspecified)	65*	-4
O=C(/C=C/c1ccccc1)NC(Nc1cccnc1)C(Cl)(Cl)Cl (stereo unspecified)	31	0
COc1ccc(OCC(=O)Nc2ccc(OCC(N)=O)cc2)cc1	0	-10
CCCCN(C)Cc1cc(Br)c(O)c(OC)c1	-7	1
CC(C)=C(NC(=O)c1ccccc1)C(=O)N1CCCCC1	-3	4
SMILES	mHTT-CaM PPI inh	Pf apPOL inh
COCCn1cc2c3c(cccc31)CN(C(=O)NC1CCCC1)CC2	8	0
O=S(=O)(O)c1cc(I)c(O)c2ncccc12	100*	-194
CC(C)(C)c1ccc(C(=O)Nc2c3c(nn2-c2ccc(F)cc2)CS(=O)(=O)C3)cc1	15	1
CN(C)C(=O)c1cc2c(s1)CCC(C(=O)Nc1ccc3c(c1)CCC3)C2 (stereo unspecified)	-2	1
COc1ccc(NC(=O)C2=C(C)NC(=O)NC2c2ccc(OC)cc2OC)c(OC)c1 (stereo unspecified)	73*	1
COc1cccc(C2Nc3ccccc3NC3=C2C(=O)CC(c2ccc(Cl)cc2)C3)c1OC (stereo unspecified)	80*	5
O=C(c1ccc(Cl)cc1)c1cn[nH]c1-c1ccccc1O	95*	1
NCCNc1ccc([N+](=O)[O-])cc1	12	-1
C[C@H](c1ccccc1)N1C[C@H](COCc2ccccc2)Oc2cc(N3CC[C@H](N(C)C)C3)ccc2S1(=O)=O	-11	-5
Cc1ccccc1C(=O)Nc1nnc(C2CC(=O)N(c3ccc(S(C)(=O)=O)cc3)C2)o1 (stereo unspecified)	46	-1
O=S(=O)(Cc1nc(-c2cccc(Br)c2)no1)c1ccccc1	-54	1
CC1(C)CC(=O)C2=C(C1)N(c1ccc(F)cc1)C(N)=C(C#N)C2c1cc(Br)cs1 (stereo unspecified)	81*	-4
Cc1ccc2nc(-c3cc(N=Cc4cccc([N+](=O)[O-])c4O)ccc3O)[nH]c2c1	59*	0
O=C(c1ccc(Cl)c(Cl)c1)N1CCC(=O)N([C@H](COCc2ccccc2)Cc2ccccc2)CC1	100*	-4
O=S1(=O)C=C(CSc2cccs2)c2cc(Cl)ccc21	.	-2
O=C(Nc1ccc(OCC(=O)N2CCOCC2)cc1)c1cccnc1	4	-4
O=C1c2ccccc2C(=O)C1c1ccc(I)cc1	19	-4
O=C(NCCOc1ccccc1-c1ccccc1)c1ccco1	0	-1
Cc1ccc(C2CC(c3ccc(Cl)cc3)Nc3nc(N)nn32)cc1 (stereo unspecified)	24	1
COc1ccccc1NC(=O)C1=C(C)NC(SC)=C(C#N)C1c1ccccc1F (stereo unspecified)	-11	-10
Cc1ccc2[nH]c3c(c2c1)CCCC3NCCCO (stereo unspecified)	14	-1
O=c1[nH]c2ccc(S(=O)(=O)Nc3ccc(F)cc3)cc2s1	1	-7
COc1ccc2[nH]cc(CCN3CC(C(=O)Nc4ccc5c(c4)CCC5)CC3=O)c2c1 (stereo unspecified)	61*	-4
COC(=O)Cn1cc(CN2CCCC2c2cc(C(C)C)on2)c2cc(OC)ccc21 (stereo unspecified)	46	2
COc1ccc(-c2csc(Nc3ccc(N(C)C)cc3)n2)cc1	89*	6
SMILES	mHTT-CaM PPI inh	Pf apPOL inh
N#Cc1cccc(-c2cn3c(n2)N(C(=O)COc2ccccc2)CCC3)c1	55*	-1
CC(C)(C)[C@@H]1CCC(=O)N(CC[C@H](Sc2ccccc2)c2ccccc2)CC1	-6	-1
CCOc1ccc(CNC(=O)CCC(=O)N2CC3CCCN3c3ccccc32)cc1OC (stereo unspecified)	30	-1
CCCCN(CC)C(=O)c1cn(CC)c2nc(C)ccc2c1=O	2	-3
COCCc1noc(COC2CCCN(C(=O)c3cccn3C)C2)n1 (stereo unspecified)	1	0
Cc1ccc2nc(-c3ccc(N=Cc4ccc5c(c4)OCO5)cc3O)oc2c1	60*	2
COc1cccc(Nc2ncc3c(n2)CCN(Cc2sccc2C)C3)c1	9	-8
CC(C)CC(C(=O)N1CCOCC1)N1C(=O)C2C3c4ccccc4C(c4ccccc43)C2C1=O (stereo unspecified)	55*	-10
CNC(=O)N1CCCC(c2cccc(C(=O)N3CCN(c4ccccc4)CC3)c2)C1 (stereo unspecified)	-1	-7
Cc1cc(C)c2c(N)c(C(=O)c3ccccn3)sc2n1	1	-2
Oc1ccc(C2Oc3ccccc3C3CC(c4cccs4)=NN32)c(O)c1 (stereo unspecified)	64*	9
Cc1cccc(C)c1N=Cc1[nH]c2ccc(Br)c(Cl)c2c1O	12	-100
Cn1ccc2c(N3CCCC3)cc3c(c21)C1CCC3O1 (stereo unspecified)	39	-3
O=C1NC(=NN=Cc2[nH]ncc2Br)SC1c1ccccc1 (stereo unspecified)	.	4
Cc1ccc(C2=NN(C(=O)CN3CCOCC3)C(c3ccc(Cl)cc3)C2)cc1C (stereo unspecified)	15	1
COc1cccc2cc(C(N)=O)c(=Nc3ccc(C(N)=O)cc3)oc12	-18	1
CC1CCN(C(=O)C2CC(=O)N(CCc3c[nH]c4ccc(F)cc34)C2)CC1 (stereo unspecified)	19	0
Cc1nn(CCCC(=O)Nc2ccc(C#N)cc2)c(C)c1[N+](=O)[O-]	2	2
Cc1nnc(NS(=O)(=O)Cc2ccccc2)s1	1	56*
